39 compounds from PubChem BioAssay (NCATS) can be followed below.

Inconclusive results are not listed. A number with no mark means an inactive call. Calls come from the whole dose curve; as a rule, active = well fitted curve in the direction sought with a large enough effect; inconclusive = small, poorly fitted or top-dose-only effect, or another doubt; inactive = no such curve, though single readings can be large; an effect the other way counts as inactive or inconclusive.

For the first assay, the target named is Aldehyde dehydrogenase, mitochondrial (Homo sapiens) (UniProt P05091). Description: qHTS for Inhibitors of the Aldehyde Dehydrogenase Family (ALDH2) Primary screen (AID 2061308).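 Note: plate controls were vehicle for no effect and reference inhibitor for full effect; nearly all actives have a fitted effect of over 55% in size.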 Conditions: ALDH2 enzyme inhibition qHTS, 1536-well; series mostly up to 56 µM; activity change, negative = inhibition: at the top concentration. (qHTS replaces the single test concentration by a dilution series.)
For `COC1CCN(c2cccc(-c3cc(NC(C)=O)nc(-n4nc(C)cc4C)n3)n2)CC1`, the “activity change, negative = inhibition” value is 0.693%.

With `CC(C)(F)CC(NC(c1ccc(-c2ccc(S(C)(=O)=O)cc2)cc1)C(F)(F)F)C(=O)NC1(C#N)CC1` (stereo unspecified), the “activity change, negative = inhibition” value was 5.01%.

The target of another assay is Retinaldehyde dehydrogenase 3 (Homo sapiens) (UniProt P47895). Description: qHTS for Inhibitors of the Aldehyde Dehydrogenase Family (ALDH1A3) Validation screen (AID 2061312). Note: % is set by controls: 0 for no effect and ±100 for the full control effect; nearly all actives have a fitted effect of over 45% in size. Conditions: ALDH1A3 enzyme inhibition qHTS validation, fluorescence; series mostly up to 84.7 µM; activity change, negative = inhibition: at the top concentration.
In the case of `CCO[C@H]1CN(C2CCC(O)(c3ccc4c(c3)OCO4)CC2)C[C@@H]1NC(=O)CNC(=O)c1cccc(C(F)(F)F)c1` (stereo partly specified), the “activity change, negative = inhibition” value is 78.6%. Same read-out and setting: the figure for `CCCc1cc(C)[nH]c(=O)c1CNC(=O)c1cc(-c2ccnc(N3CCN(C)CC3)c2)cc2c1cnn2C(C)C` is 94.7%. For the compound `O=C(Nc1ccccc1Br)NC1CCN(c2ccc(C(F)(F)F)cn2)C1` (stereo unspecified), the “activity change, negative = inhibition” value was 49.4%. In the case of `N#CC(c1ccnc(OCc2ccc(CN3CCOCC3)cc2)n1)c1nc2ccccc2s1` (stereo unspecified), the “activity change, negative = inhibition” value is -11.7%. Take `CC(C)c1ccccc1OC(=O)NCCc1ccc2ccccc2c1`: the “activity change, negative = inhibition” value is -20.9%. With `CCn1c2ccccc2c2cc(CNC)ccc21`, the “activity change, negative = inhibition” value was 12.7%. Regarding `Cc1ccc(Cl)cc1N(CC(=O)Nc1c(F)cccc1F)S(C)(=O)=O`, the “activity change, negative = inhibition” value is 15.1%. On to `CNc1ccc([N+](=O)[O-])cc1-n1cnc(-c2ccc(C(F)(F)F)cc2)c1`, for which the “activity change, negative = inhibition” value was 52.3%.

Turning to `COc1ccc(C(=O)NCc2cc(C(C)C)no2)cc1OC1CCN(C)CC1`, the “activity change, negative = inhibition” value was 1.2%. `COc1ccc(CN2CCN(C(=O)CCNC(=O)c3ccc(C(C)(C)C)cc3)CC2)cc1`: the “activity change, negative = inhibition” value was 92.1%. Still for that read-out and setting: to `Cc1onc(-c2ccccc2Cl)c1C(=O)N(C)c1ccc(Cl)cc1` belongs 32.7%; to `CS(=O)(=O)c1ccc([C@@H](O)[C@@H](CF)NC(=O)C(Cl)Cl)cc1`, -3.9%; to `CC[C@H]1CN(c2nc(N)c(C(N)=O)nc2Cl)CCN1C1CCN(Cc2ccc(Cl)cc2)CC1`, -29.7%. With `O=S(=O)(Nc1ccccc1N1CCCCC1)c1ccc(Cl)s1`, the “activity change, negative = inhibition” value was -26.3%. With `c1ccc(C(OC2CCN(CCCc3nn[nH]n3)CC2)c2ccccc2)cc1`, the “activity change, negative = inhibition” value was 24.4%. As for `COc1ccc2cc(-c3cc(-c4cc(Cl)cc(Cl)c4)nn3C(C)c3ccc(C(=O)NCCC(=O)O)cc3)ccc2c1` (stereo unspecified), the “activity change, negative = inhibition” value is -2.2%. Turning to `COc1cc(Br)c(Nc2nc(-c3c(C)nc4ncccn34)cs2)c(Br)c1`, the “activity change, negative = inhibition” value was -11.1%.

In the case of `O=c1[nH]c2ccccc2n1CCN1CCN(c2cccc(C(F)(F)F)c2)CC1`, the “activity change, negative = inhibition” value is 16%.

Consider `CC1(C)CC(NC(=O)C(=O)Nc2ccc(Br)cc2)CC(C)(C)N1`, for which the “activity change, negative = inhibition” value was 123%. Turning to `C[C@]12CC[C@@H]3c4ccc(OC(=O)c5ccccc5)cc4CC[C@H]3[C@@H]1CC[C@@H]2O`, the “activity change, negative = inhibition” value is -17.4%. For the compound `Cc1ccccc1NC(=O)Nc1ccc(CN2C(=O)N([C@@H](CC(C)C)C(=O)N[C@@H](CC(=O)O)c3ccccc3)C(=O)C2(C)C)cc1`, the “activity change, negative = inhibition” value was 0.986%. In the case of `Cc1[nH]cnc1C1CCN(c2nc3cccc4c3n2CCC4=O)CC1`, the “activity change, negative = inhibition” value was 30.4%.

In the case of `Cc1ccc2[nH]c(=O)c(C3=NN(C(=O)CCC(=O)O)C(c4ccc(Br)cc4)C3)c(-c3ccccc3)c2c1` (stereo unspecified), the “activity change, negative = inhibition” value was 49.4%.

Regarding `COc1cccc(OC)c1-c1nc(C(=O)N[C@@H](CC(C)C)C(=O)O)cn1-c1ccnc2cc(Cl)ccc12`, the “activity change, negative = inhibition” value was -33.6%. In the case of `Cc1ccnc(NC(=O)C(C)c2cccc(C(=O)c3ccccc3)c2)c1` (stereo unspecified), the “activity change, negative = inhibition” value is 14.3%.

As to `CCCn1c(=O)c2[nH]c(-c3ccc(OCC(=O)O)cc3)nc2n(CCC)c1=O`, the “activity change, negative = inhibition” value is -18.6%.

With `O=C(O)c1ccc(S(=O)(=O)N(Cc2ccc(OC(F)(F)F)cc2)c2ncc(C(F)(F)F)cc2Cl)cc1`, the “activity change, negative = inhibition” value is -33.3%. Same read-out and setting: the figure for `CCOC(=O)[C@H](CCc1ccccc1)CC1(C(=O)N[C@H]2CCc3ccccc3N(CC(=O)O)C2=O)CCCC1` is 7.65%; for `CCC1C(=O)N(C)c2cnc(Nc3ccc(C(=O)NC4CCC(N5CCN(CC6CC6)CC5)CC4)cc3OC)nc2N1C(C)C` (stereo unspecified) it is 198%; for `O=C(CCc1nnc2n(Cc3ccc(Cl)cc3)c(=O)c3ccccc3n12)NCCC1=CCCCC1` it is 70.4%. For the compound `CC1(C)CC(=O)N(CCCCN2CCN(c3ncccn3)CC2)C(=O)C1`, the “activity change, negative = inhibition” value is -9.35%. Consider `O=C(O)c1cccc(S(=O)(=O)N2CCc3ccccc3C2)c1`, for which the “activity change, negative = inhibition” value was 34.4%.

In the case of `CNS(=O)(=O)CC1CCC(N(C)c2ncnc3[nH]ccc23)CC1` (stereo unspecified), the “activity change, negative = inhibition” value was 160%. For `COc1cc2ncnc(Oc3ccc(CC(=O)Nc4cnn(C(C)C)c4)cc3)c2cc1OC`, the “activity change, negative = inhibition” value was 118%. With `c1cc(OCCCN2CCCCC2)ccc1CN1CCCCC1`, the “activity change, negative = inhibition” value is -44.1%. The same measure, in the same setting: the figure for `CNc1ccc([N+](=O)[O-])c(Nc2ccc3[nH]ncc3c2)n1` is 23.7%; for `C=CC(C)(O)CC[C@@H]1[C@@]2(C)CCCC(C)(C)C2CC[C@@]1(C)O` (stereo partly specified) it is 9.5%; for `COC1CCN(c2cccc(-c3cc(NC(C)=O)nc(-n4nc(C)cc4C)n3)n2)CC1` it is 36.2%. As to `CC(C)(F)CC(NC(c1ccc(-c2ccc(S(C)(=O)=O)cc2)cc1)C(F)(F)F)C(=O)NC1(C#N)CC1` (stereo unspecified), the “activity change, negative = inhibition” value is -26.6%.
